Out of some 1,300 compounds screened, about 330 (25%) were called active. No rule for the calls is given here. A selection follows. Results with a measured potency or affinity are listed apart.
Experiment: MALME3 melanoma cell viability loss, dose response, orthogonal assay for MITF inhibitor project, CellTiter-Glo, cherry-picked (AID 493191)
Conditions: CellTiter-Glo luminescence, 24 h; series mostly up to 35 µM; activity change, negative = inhibition: at the top concentration

Compound	activity change, negative = inhibition
Nc1ncnc(Sc2ncccn2)c1[N+](=O)[O-]	14.4% (inactive)
CC(C)C(=O)Nc1ccc2nn(-c3ccc(F)cc3)nc2c1	1.91% (inactive)
CS(=O)(=O)N1CCN(c2nc3ccc(Cl)cc3s2)CC1	14.2% (inactive)
CCCN1CCC(NCc2cn(C)nc2-c2ccc(Oc3ccccc3)cc2)CC1	-33.6% (inactive)
CC(O)CNC(=O)C1CCN(Cc2ccc(OCc3ccccc3)cc2)CC1 (stereo not drawn)	-0.748% (inactive)
Cc1ccccc1NC(=O)Cc1nc(COC(=O)c2ccc(S(C)(=O)=O)c([N+](=O)[O-])c2)cs1	-35.7% (inactive)
COC(=O)c1ccc(COc2ccc(C)cc2[N+](=O)[O-])o1	0.832% (inactive)
Cc1ccc(-c2n[nH]c(=O)c3ccccc23)cc1S(=O)(=O)NCC1CCCO1 (stereo not drawn)	-3.9% (inactive)
C=CCNC(=O)Cn1nnc(-c2ccc(-c3ccc(OC)cc3)cc2)n1	-6.58% (inactive)
O=C(N/N=C/C=C/c1ccccc1)c1ccccn1	6.57% (inactive)
Cc1ccc(-c2cn3nc(C)c(C)nc3n2)cc1	-19.4% (inactive)
Cc1ccc2oc(Nc3nc(C)c(C)c(C)n3)nc2c1	-2.9% (inactive)
C=C1C(=O)C2=CC1CCC(=O)C1(C)CCC(OC(C)=O)C(C)(C)C1CC2O (stereo not drawn)	-43.8% (inactive)
N/C(=N\OC(=O)c1ccccc1Cl)c1cccc([N+](=O)[O-])c1	3.35% (inactive)
O=C(NC(=S)Nc1ccccn1)c1cccc([N+](=O)[O-])c1	-0.338% (inactive)
COC(=O)c1ccc(Nc2cc(C)nc3ccc(C)cc23)cc1	-5.79% (inactive)
CCOc1ccc2nc(C)cc(Nc3cccc([N+](=O)[O-])c3)c2c1	-64.2% (inactive)
Clc1ccc(-c2c[n+](Cc3cccc(Cl)c3)c3n2CCC3)cc1	-3.77% (inactive)
O=c1c2ccccc2cnn1CCOc1ccccc1	-21.9% (inactive)
CS(=O)(=O)c1ccc(C(=O)OCC(=O)NCc2cccs2)cc1[N+](=O)[O-]	-38.8% (inactive)
O=[N+]([O-])c1cc(C(F)(F)F)ccc1NCCc1ccccn1	3.81% (inactive)
CS(=O)(=O)c1ccc2nc(NC(=O)c3ccccc3)sc2c1	-14% (inactive)
O=C(O)c1cccc(NC(=O)c2cccc(NC(=O)C3CCCO3)c2)c1 (stereo not drawn)	2.35% (inactive)
O=C(N/N=C/c1ccc([N+](=O)[O-])s1)c1ccccc1	-49.8% (inactive)

Compound	activity change, negative = inhibition
Cc1ccc(C(=O)N/N=C\c2ccc([N+](=O)[O-])s2)cn1	-42.5% (inactive)
C=C1CCC[C@]2(C)C[C@H]3OC(=O)C(CN4CCCCC4CO)[C@H]3CC12 (stereo partly drawn)	18% (inactive)
COc1cc(SC)ccc1C(=O)Nc1ncc(C)s1	-18.2% (inactive)
O=C(NCc1ccccc1)C(=O)Nc1cccc(C(=O)O)c1	3.68% (inactive)
CC(C)(C)c1cc(NCCCn2ccnc2)n2ncc(-c3ccccc3)c2n1	-26.9% (inactive)
Nc1ccc(-c2nc3c(Cl)cc(N)cc3[nH]2)cc1	7.31% (inactive)
Cc1c(C#N)c(O)n(CCO)c(=O)c1N=Nc1ccc2c(c1)COC2=O	-14.4% (inactive)
CCN(CC)c1ccc(/C=N/NC(=O)c2cccc(S(=O)(=O)N3CCOCC3)c2)c(O)c1	-15.7% (inactive)
CCSc1nnc(NC(=O)C2CCCCC2)s1	6.64% (inactive)
O=C(CCl)N(c1ccccc1)c1c[nH]c2ccccc12	-41.4% (inactive)
O=C(CCl)N(Cc1cc(=O)[nH]c2ccccc12)c1ccccc1	-29.2% (inactive)
Fc1ccccc1-c1nc(-c2ccncc2)no1	-6.62% (inactive)
Clc1cccc(-c2nc(-c3ccccn3)no2)c1	-33.8% (inactive)
Clc1ccccc1CSc1nnc(-c2ccncc2)o1	-8.1% (inactive)
CCOc1ccc(N(CC(=O)Nc2ccc(OC)cc2)S(C)(=O)=O)cc1	-6.34% (inactive)
CCC(=O)Nc1cc2nn(-c3ccc(C)cc3)nc2cc1C	5.18% (inactive)
CC(=O)SC(C[N+](=O)[O-])c1cn(C(C)=O)c2ccccc12 (stereo not drawn)	-33.7% (inactive)
CC1Cc2ccccc2N1C(=O)c1ccc(Br)o1 (stereo not drawn)	-23.8% (inactive)
CCOC(=O)/C=c1/s/c(=C/c2ccc3cc(OC)ccc3c2)c(=O)n1CC(=O)NCC1CCCO1 (stereo not drawn)	-15.4% (inactive)
O=C(Nc1ccc(-c2cn3c(n2)SCC3)cc1)c1ccco1	-3.35% (inactive)
C/C(=N\NC(=O)C1COc2ccccc2O1)c1ccccn1 (stereo not drawn)	-16.7% (inactive)
C/C(=N\NC(=O)COc1ccccc1-c1ccccc1)c1ccccn1	-23% (inactive)
O=C(NC1=NCCS1)C1COc2ccccc2O1 (stereo not drawn)	-18.9% (inactive)
O=[N+]([O-])c1ccc(N/N=C/C=C/c2ccco2)cc1	-6.15% (inactive)

Compound	activity change, negative = inhibition
C=CCOc1ccc(/C=C2\SC(=S)N(CCC(=O)O)C2=O)cc1	8.72% (inactive)
Cc1c(C#N)c(NC(=O)CCl)n(Cc2cccs2)c1C	-41.2% (inactive)
O=C(NCc1cccs1)c1nc2c(nnn2Cc2ccccc2Cl)c(=O)[nH]1	0.593% (inactive)
CC(=O)Oc1c(C(=O)c2nnc(C)o2)c(=O)n(Cc2ccccc2)c2ccccc12	-19.6% (inactive)
COc1ccc(/C=N/NC(=O)Cc2cccs2)cc1	-1.89% (inactive)
Cc1occc1C(=O)N/N=C/c1ccc(OCc2ccccc2)cc1	-1.16% (inactive)
Cc1ccc(OCC(=O)N/N=C/c2ccc([N+](=O)[O-])o2)cc1	-39.6% (inactive)
Cc1ccc(SCCC(=O)N2CCC(C)CC2)cc1	7.77% (inactive)
Cc1cc(/C=C(\C#N)C(=O)O)c(C)n1CC(C)C	11.7% (inactive)
Cc1ccc(SCCSc2ncccn2)cc1	-13.9% (inactive)
Nc1c(-c2ccccc2)cnc2c(-c3ccccc3)cnn12	-2.55% (inactive)
COc1ccccc1OCCN1CSC(=S)N(C)C1	-42.5% (inactive)
O=C(Nc1ccc(F)cc1F)c1cc2ccccc2oc1=O	6.79% (inactive)
COc1ccc(C(=O)CN2Cc3ccccc3C2=N)cc1	-7.91% (inactive)
O=C(Nc1ccccc1)O/N=C/c1ccc(F)cc1	-5.62% (inactive)
CC1(C)Cc2c(sc(NC(=O)c3ccc4ncsc4c3)c2C(N)=O)C(C)(C)N1	-0.009% (inactive)
CCCN(CCC)C1=CC(=[N+]2CCCC2)CC(C)(C)C1	-17.8% (inactive)
O=C(N/N=C/c1ccc(F)cc1)c1c(O)c2ccccc2[nH]c1=O	-2.15% (inactive)
Cc1ccc(NC(=O)c2cc3ccccc3oc2=O)cc1S(=O)(=O)N(C)C	-37.5% (inactive)
CC(C)C(=O)Nc1cccc(NC(=O)c2cc3ccccc3o2)c1	-6.15% (inactive)
Cc1ccc(-c2nc(C#N)c(NCc3ccco3)o2)cc1	-2.18% (inactive)
Cc1ccc2c(COC(=O)c3n[nH]c4ccccc34)cc(=O)oc2c1	-17.5% (inactive)
N#C/C(C(=O)c1ccccc1)=C1/CCCCCN1	-9.1% (inactive)
COc1ccc2c(c1OC)C(=O)N(c1ccc(C)cc1)C2	-3.44% (inactive)

Compound	activity change, negative = inhibition
CCOc1cc(/C=C(/C#N)c2ccc(Cl)cc2)cc(Cl)c1OCC(=O)O	13.5% (inactive)
O=C(Nc1ccc2nc3n(c(=O)c2c1)CCCCC3)c1cc([N+](=O)[O-])ccc1F	-16% (inactive)
CC(C)(C)C(=O)Nc1cc2nn(-c3ccccc3)nc2cc1Cl	-14.6% (inactive)
Oc1ccc(-c2nnc(SCC3CCCCC3)o2)cc1	-10.5% (inactive)
CC(=O)c1cccc(Nc2nc(-c3cccnc3)cs2)c1	-5.43% (inactive)
CCOc1cc(/C=C\[N+](=O)[O-])ccc1OCC(=O)N1CCOCC1	-26.9% (inactive)
C/C(=N/Nc1nc(C)c(C)s1)c1cccc([N+](=O)[O-])c1	-0.825% (inactive)
CCOc1ccccc1NC(=O)C1C2CCC(O2)C1C(=O)O (stereo not drawn)	22.9% (inactive)
Cc1cc(/C(N)=N/OC(=O)Nc2ccc(Cl)cc2)no1	0.994% (inactive)
COc1ccccc1/C=C/C=N/NC(=O)c1cccs1	9.36% (inactive)
Cc1ccccc1OCC(=O)Nc1cccc(C(=O)O)c1	6.99% (inactive)
COc1cccc(/C=N/NC(=O)c2cccs2)c1	4.46% (inactive)
COc1ccc(NC(=O)c2cc3ccccc3oc2=O)c(OC)c1	-10.4% (inactive)
COc1ccc(-c2noc(-c3cccs3)n2)cc1OC	3.3% (inactive)
N#CCSc1nc2ccccc2c2nc3ccccc3n12	-38.1% (inactive)
CC1(C)CC(=O)c2cnc(N3CCc4ccccc43)nc2C1	5.14% (inactive)
Cc1cc(C(=O)CSc2nnc3ccccn23)c(C)n1-c1ccccc1	-10.4% (inactive)
COc1ccccc1N(C(=O)CCl)c1cn(C(C)=O)c2ccccc12	-13.6% (inactive)
Cc1ccc2c(C(=O)CCl)c(C)[nH]c2c1	-26.6% (inactive)
Cn1cc(C(=O)CCl)c2ccccc21	-33.3% (inactive)
O=C(Nc1ccc(OC(F)(F)F)cc1)c1[nH]ncc1[N+](=O)[O-]	-0.947% (inactive)
COC(=O)c1c(C)[nH]c(/C=N/Nc2ccccc2)c1C	-7.12% (inactive)
COCc1nc(-c2ccc(-c3ccccc3)nc2OC)no1	12.8% (inactive)
C/C(=N\Nc1nccnc1Cl)c1ccc(O)c(C)c1	-5.53% (inactive)

Compound	activity change, negative = inhibition
Nc1ccc2c(c1)OC1(CCCC1)O2	4.5% (inactive)
COc1cc(OC)cc(-c2oc(=O)c3cc(OC)c(OC)cc3c2C(F)(F)F)c1	6.56% (inactive)
COc1c(C)cccc1C(=O)Nc1ccc(N2CCN(S(C)(=O)=O)CC2)cc1	2.37% (inactive)
CC1CCN(c2ccc(NC(=O)c3cccnc3)cc2)CC1	2.45% (inactive)
CC(C)(C)c1ccc(C(=O)Nc2ccc(CC(=O)O)cc2)o1	-8.99% (inactive)
CN1CCN(c2ccc(NC(=S)NC(=O)c3cccc4ccccc34)cc2)CC1	-22.1% (inactive)
CCCCOC(=O)Nc1ccc2c(C)cc(=O)oc2c1	-7.25% (inactive)
CC(C)N=C(NS(=O)(=O)c1ccccc1)C(Cl)(Cl)Cl	-23.1% (inactive)
CC(=O)Oc1ccc(C)cc1-n1nc2ccccc2n1	-8.62% (inactive)
NC(=O)c1ccccc1NC(=O)/C=C/c1cccc(Cl)c1	3.67% (inactive)
Nc1ccc(-c2ncc(-c3ccccc3)o2)cc1	8.17% (inactive)
N#C/C(=C\c1c[nH]c2ccccc12)C(=O)NC1CC1	8.25% (inactive)
Cc1ccc(NC(=O)c2cc3cccc([N+](=O)[O-])c3[nH]2)cc1	-4.99% (inactive)
ClC1(Cl)CC1CSc1nnc(-c2ccncc2)o1 (stereo not drawn)	-0.215% (inactive)
COc1cc(SC)ccc1C(=O)Nc1ccc(Br)cn1	-19.4% (inactive)
COc1ccc(-n2ncc3c(N4CCCCC4)ncnc32)cc1	-26.4% (inactive)
Cc1ccc(C(=O)c2coc3ccc(O)c(Cl)c23)cc1	-7.8% (inactive)
COc1cccc(-c2ccc3c(N)c(C(=O)NC4CC4)sc3n2)c1	6.5% (inactive)
Cc1ccc(S(=O)(=O)CC(CN2CCCCC2)N2CCCCC2)cc1 (stereo not drawn)	6.97% (inactive)
O=S(=O)(CC(CN1CCCCC1)N1CCCCC1)c1ccc2ccccc2c1 (stereo not drawn)	-17% (inactive)
C=CCC(Nc1ccccc1)C12C=CC(O1)C(C(=O)OC)=C2C(=O)OC (stereo not drawn)	-24.4% (inactive)
Cc1ccc(C)c(-n2c3nc(=O)[nH]c(=O)c-3cc3cc([N+](=O)[O-])ccc32)c1	11.9% (inactive)

Source: PubChem BioAssay AID493191 (Broad Institute, 2011)
